Bioassay records (PubChem)
Hits are enriched below; roughly 8.7% of the tested compounds scored in any of these assays.
VACV Venus inh – inhibitors of vaccinia virus (Venus reporter); Vaccinia virus Venus reporter expression, fluorescence; Potency, µM (highest dose often 36.5 µM), without a hit: top-dose activity change, negative = inhibition, actives largely listed as inhibitors; 330,000 compounds, 0.46% hits; calls by dose curve; tested in A549 cells; further: nearly all actives have a fitted effect of over 30% in size
Pf growth 96h – P. falciparum growth inhibition at 96 hours | P. falciparum luciferase reporter growth, 96 h | Potency, µM (titrated, usually from 28.7 µM), for the others: at the highest dose activity change, negative = inhibition, usual class: inhibitors | 320,000 compounds, 6.9% hits | AID 504834
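Two parasite generations (96 h, 37 C, 5% CO2) of compound exposure in infected erythrocytes (0.05% parasitemia, 2% hematocrit). Luciferase-reporter P. falciparum; decreased luminescence indicates inhibited growth, aimed at apicoplast-acting delayed death.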
Pf growth 48h – inhibits P. falciparum growth in the first generation, 48 h; 310,000 compounds, 5.9% hits; P. falciparum luciferase growth in erythrocytes, 48 h; AID 504832; Potency, µM (titrated, usually from 28.7 µM), for the others: top-dose activity change, negative = inhibition, most hits filed as inhibitors
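First compound was added to culture medium, then infected red cells at 0.1% parasitemia and 2% hematocrit (final). After incubation at 37 C under 5% CO2, luciferase detection reagent was dispensed and light output recorded.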
VACV mCherry inh – inhibitors of vaccinia virus infection (mCherry reporter signal). 310,000 compounds, 0.63% hits. Potency, µM (highest dose often 36.5 µM), for the others: at the top dose activity change, negative = inhibition, usual class: inhibitors. Vaccinia virus mCherry reporter infection, fluorescence; calls by dose curve; tested in A549 cells; further: nearly all actives have a fitted effect of over 35% in size
AMA1 RON2 block – disrupts binding of P. falciparum AMA1 to RON2 | 360,000 compounds, 0.2% hits | AlphaScreen AMA1-biotinylated RON2 peptide binding | Potency, µM (doses to about 58.2 µM), inactives show top-dose activity change, negative = inhibition, most hits filed as inhibitors;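 further: 0% = vehicle wells and -100% = peptide control; nearly all actives have a fitted effect of over 45% in size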
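AMA1 (3D7) with his tag at 25 nM final met compounds first, then biotinylated RON2 peptide at 25 nM; detection used donor plus acceptor beads, 10 µg/mL apiece, read by AlphaScreen after 30 min at room temperature.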
* = called active by the depositor; i = inactive; ? = inconclusive; · = no result given; [ ] = remark or other dose. Unless noted, the call rests on the fitted dose curve; in most records, active means well fitted curve in the direction sought with a large enough effect; inconclusive means small, poorly fitted or top-dose-only effect, or another doubt; inactive means no such curve, though single readings can be large; an effect the other way counts as inactive or inconclusive. Unless noted, on the % scale 0 is the no-effect control and ±100 the full control effect; potency means the concentration at half of the fitted maximal effect.

SMILES	VACV Venus inh	Pf growth 96h	Pf growth 48h	VACV mCherry inh	AMA1 RON2 block
COc1ccccc1CNC(=O)C(=O)NCCC1CCCCN1S(=O)(=O)c1cccs1 (configuration not stated)	?	12µM*	?	?	-17%
O=C(c1ccc([N+](=O)[O-])o1)N1CCc2ccccc2C1	·	5.2µM*	?	·	-3%
Cc1ccc(S(=O)(=O)c2nc(-c3ccco3)oc2SC(C)c2ccccc2)cc1 (configuration not stated)	4%[7.34 µM]	·	·	-8%[7.34 µM]	·
CCCCN1C(N)=NC[C@H]1Cc1ccc(O)cc1	-5%	4.7µM*	9.3µM*	i	2%
Cc1ccc(C(NC(=O)c2cccc(S(=O)(=O)N3CCN(C)CC3)c2)c2ccccc2)cc1 (configuration not stated)	·	?	15µM*	·	-8%
Cc1cc(NC(=O)c2ccc([N+](=O)[O-])o2)ccc1NC(=O)c1ccco1	·	-35%[1.15 µM]	8.3µM*	·	3%
CC1CCc2nn(CC(=O)NC3CCCC(C)C3C)cc2C1 (configuration not stated)	-10%	0.37µM*	7%	-7%	2%
O=C1C=C(c2ccc(Cl)cc2)OC2(CCCC2)O1	-12%	13µM*	?	-24%	?
Cc1oc(-c2ccc(C(=O)NCCC(C)C)cc2)nc1CS(=O)(=O)c1ccccc1	-10%	·	·	-9%	·
CCCCn1cc(S(=O)(=O)c2ccc(CC)cc2)c(=O)c2cc(F)c(N3CCOCC3)cc21	-24%	·	·	-13%	·
COc1ccc(C)cc1N(C(=O)c1cccc(F)c1)c1nc2ccccc2s1	-14%	?	?	i	-18%
CCc1ccc(S(=O)(=O)/N=C2/C=C(Sc3ncn[nH]3)C(=O)c3ccccc32)cc1	10µM*	4.1µM*	2.9µM*	?	11%
COc1ccccc1CNC(=O)c1ccc2nc3[nH]c4ccccc4c3nc2c1	10µM*	-21%	?	8.9µM*	-24%
Cc1ccccc1NC(=O)c1cnc2sc(N3CCCC3)nn2c1=O	-3%	·	·	-9%	·
CCCCCCn1ccc(=N)cc1	?	0.47µM*	3.3µM*	·	-1%
O=C(Nc1sc2c(c1C(=O)NCc1ccccc1)CCCC2)c1cc(=O)c2ccccc2o1	-14%	·	·	-20%	·
Cc1ccsc1C(=O)N(c1nc2ccccc2s1)c1c(C)cccc1C	-12%	8.3µM*	12µM*	?	-5%
CN(C)CCCNC(=O)C[C@H]1C[C@H](C(=O)N2CCCCC2)[C@@]2(C)c3[nH]c4ccc(Cl)cc4c3CCN2C1=O	-7%	·	·	-4%	-8%
CCN(CC)c1ccc(NC(=O)CN2CCN(S(=O)(=O)c3ccc(C(C)C)cc3)CC2)cc1	-26%	·	·	?	·
CCOC(=O)c1sc(=S)n(-c2ccccc2)c1C	-5%	-1%	-10%	i	-8%
Cc1oc(-c2ccccc2F)nc1CS(=O)(=O)CC(=O)N1CCOCC1	-14%	9.3µM*	5%	i	11%
COc1ccc(-n2ncc(S(=O)(=O)c3ccccc3)c2-c2ccc(Cl)cc2)cc1	·	?	12µM*	·	-18%
CCc1ccc(C(=O)COC(=O)c2cncc(Br)c2)cc1	-9%	52%	17µM*	-1%	19%
CCN(CC)C(=O)c1cnn(-c2ccccc2)c1NC(=O)c1ccco1	-7%	-10%	·	-17%	0%
CCn1c(-c2ccccc2F)nc2cc(NC(C)=O)cc(C(=O)N3CCC[C@H]3C(=O)OC)c21	0%	·	·	i	·
Clc1cccc(Cl)c1CN1CCN(c2ncccn2)CC1	-2%	?	-9%	i	0%
Cc1ccc(-c2[nH]ncc2/C=N/n2c(C)nc3ccccc3c2=O)cc1	-10%	121%	48%	i	5%
CC(=O)c1ccc(N2CCN(S(=O)(=O)c3ccc4c(c3)CC(C)N4C(=O)C3CC3)CC2)cc1 (configuration not stated)	·	?	7.4µM*	·	-3%
